Assay results reported in PubChem BioAssay AID1851 (National Center for Advancing Translational Sciences (NCATS), 2009).
About 5,800 (36%) of roughly 16,000 compounds were called active. Roughly 23% stayed inconclusive and do not appear here. The call rests on the fitted dose curve; in most records, active means well fitted curve in the direction sought with a large enough effect; inconclusive means small, poorly fitted or top-dose-only effect, or effect the other way; inactive means no such curve, though single readings can be large or run the other way. The list shows a part of the results.

target: Cytochrome P450 2C19 (Homo sapiens) (UniProt P33261); assay: Cytochrome panel assay with activity outcomes; details: recombinant CYP, pro-luciferin dealkylation, luminescence, p450-cyp2c19; series mostly up to 57.1 µM
On the % scale 0 is the no-effect control and ±100 the full control effect.

Chain of Cytochrome P450 2C19 (Homo sapiens) (P33261 whole entry, looked up): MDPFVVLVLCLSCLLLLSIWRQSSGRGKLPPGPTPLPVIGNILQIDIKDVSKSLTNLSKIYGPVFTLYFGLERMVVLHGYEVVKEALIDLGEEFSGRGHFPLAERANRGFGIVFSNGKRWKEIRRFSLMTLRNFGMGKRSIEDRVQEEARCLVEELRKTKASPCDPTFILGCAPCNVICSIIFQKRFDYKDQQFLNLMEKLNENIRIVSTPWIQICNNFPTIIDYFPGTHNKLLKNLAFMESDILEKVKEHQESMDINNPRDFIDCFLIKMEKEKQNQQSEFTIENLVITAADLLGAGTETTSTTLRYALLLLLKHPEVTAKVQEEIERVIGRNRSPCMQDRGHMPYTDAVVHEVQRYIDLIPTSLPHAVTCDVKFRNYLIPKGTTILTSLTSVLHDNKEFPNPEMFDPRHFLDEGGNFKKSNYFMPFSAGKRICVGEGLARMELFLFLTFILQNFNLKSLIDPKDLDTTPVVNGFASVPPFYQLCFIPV

Structure (SMILES) | AC50 | activity, negative = inhibition
O=C(Cn1c(C(F)(F)F)nc2ccccc21)c1ccccc1 | 3.98 µM (active) | –
COc1cc2c(cc1OC)CN(C(=S)Nc1ccccc1)CC2 | 2.51 µM (active) | –
Cc1ccc([C@@H](O)c2cnc(C)n2Cc2ccccc2)cc1 | 1.26 µM (active) | –
COCCn1c(=O)cnc2cnc(Oc3ccccc3)nc21 | 10 µM (active) | –
C[C@@H](C(=O)NCCc1c[nH]c2ccccc12)[C@H]1C[C@]1(C)[C@H](NC(=O)OCc1ccccc1)c1ccccc1 | 2.51 µM (active) | –
Cc1csc(NC(=O)Cc2c[nH]c3ccccc23)n1 | 7.08 µM (active) | –
COC(=O)Nc1nc2ccc(C(=O)c3ccccc3)cc2[nH]1 | – | -36.1% [at 25.6 µM] (inactive)
O=c1c2c(-c3cccs3)csc2[nH]c(=S)n1-c1ccccc1 | 10 µM (active) | –
c1ccc2cc(C3=NCCN3)ncc2c1 | inactive | –
C/C(=N\NC(=O)c1[nH]c2c([N+](=O)[O-])cc(C)cc2c1-c1ccccc1)c1cccnc1 | 4.47 µM (active) | –
CC(C)(C)n1nc(-c2ccc(Cl)cc2)c2c(N)ncnc21 | 2 µM (active) | –
CC[C@H]1C(=O)OC[C@H]1Cc1cncn1C | inactive | –
FC(F)(F)c1ccccc1-c1ccc2ncnc(NC3CCNCC3)c2c1 | 3.98 µM (active) | –
Cc1cccc(NC(=S)N(CCc2nc3cc(C)c(C)cc3[nH]2)Cc2cccnc2)c1 | 3.16 µM (active) | –
Clc1ccc(COc2ccccn2)cc1Cl | 2.24 µM (active) | –
O=C(c1cc2sccc2n1Cc1ccccc1)N1CCN(c2nc3ccccc3s2)CC1 | 2.24 µM (active) | –
CN(C)Cc1ccccc1-c1cc(NCc2ccccc2)ncn1 | inactive | –
CC(=O)OCC(=O)[C@@]1(O)CC[C@@H]2[C@H]3CCC4=CC(=O)CC[C@]4(C)[C@]3(F)[C@@H](O)C[C@@]21C | inactive | –
COc1ccc(OCCNS(=O)(=O)c2ccc3oc4ccccc4c3c2)cc1 | 2.24 µM (active) | –
Cc1cc(C)c(S(C)(=O)=O)c(Oc2ccc(C(C)(C)C)cc2)n1 | 7.94 µM (active) | –
CCOc1ccc(OCc2ccc(C(=O)N3CCc4ccccc4C3)o2)cc1 | 5.62 µM (active) | –

Structure (SMILES) | AC50 | activity, negative = inhibition
O=C1C2=C(Nc3cc([N+](=O)[O-])ccc3N2)O[C@@H]1c1ccc([C@H]2OC3=C(Nc4ccc([N+](=O)[O-])cc4N3)C2=O)cc1 | – | -18.1% [at 11.4 µM] (inactive)
COc1ccc(-c2nc3cnc(Nc4cccc(OC)c4)nc3n(CCC#N)c2=O)cc1 | inactive | –
FC(F)(F)c1nc(-c2ccncc2)ncc1-c1nnnn1-c1ccccc1 | 0.0224 µM (active) | –
CC(=O)c1c(C)nc(-c2ccccc2)n1O | inactive | –
CCc1ccc(N/C(SCc2ccccc2C)=C(/C#N)C(=O)NCc2ccco2)cc1 | 2.82 µM (active) | –
COc1ccccc1CN1CCC2(CC1)CCN(C(C)=O)CC2 | inactive | –
Cc1ccccc1C(=O)NNC(=O)c1ccc(F)cc1 | inactive | –
Nc1ccc(N(S(=O)(=O)c2ccccc2)S(=O)(=O)c2ccccc2)c(Cl)c1 | 0.158 µM (active) | –
Cc1ccccc1-c1ccc2ncnc(N(C)C)c2c1 | 7.94 µM (active) | –
COc1cc(C2C(C(=O)OCCC#N)=C(C)NC3=C2S(=O)(=O)c2ccccc23)cc(OC)c1OC (configuration not stated) | 20 µM (active) | –
COc1cc2nc(N(C)CCCNC(=O)[C@@H]3CCCO3)nc(N)c2cc1OC | inactive | –
Cc1ccc(C(=O)/C=C/c2c[nH]c3ccccc23)cc1 | 3.55 µM (active) | –
Cc1c(N2C(=O)/C(=C3/C(=O)N(C)c4ccccc43)SC2=S)c(=O)n(-c2ccccc2)n1C | 2.82 µM (active) | –
COC(=O)C(NC(=O)c1ccc(Cl)cc1)(Nc1nc(C)cs1)C(F)(F)F (configuration not stated) | 5.01 µM (active) | –
O=C(NCCN1CCN(Cc2ccccc2)CC1)C1CC(=O)N(C2CCCC2)C1 (configuration not stated) | inactive | –
CCOC(=O)C1=C[C@@]2(CC)CCCN3CCc4c(n1c1ccccc41)[C@H]32 | inactive | –
COc1ccc(C(=O)N2CCC3(CCCN(C)C3)CC2)cc1 | inactive | –
CCC(=O)Nc1cc(-c2nn(C)c(=O)c3ccccc23)ccc1N1CCCCC1 | 15.8 µM (active) | –
CN(C)c1ncc2nc(-c3cc(F)cc(F)c3)c(=O)n(CCC#N)c2n1 | inactive | –
COc1c2ccoc2nc2c(OC)c(OC[C@H](O)C(C)(C)O)ccc12 | – | 8.3% [at 25.6 µM] (inactive)
c1cncc(-c2ccc3ncnc(NC4CCNCC4)c3c2)c1 | inactive | –

Structure (SMILES) | AC50 | activity, negative = inhibition
NC(=NCCC[C@H](N)C(=O)O)NO | inactive | –
CN(C)c1ncc2nc(-c3ccc(F)cc3)c(=O)n(C)c2n1 | inactive | –
CCNc1ncc2nc(CCc3ccccc3)c(=O)n(C3CC3)c2n1 | 6.31 µM (active) | –
CC(=O)Nc1ccc(S(=O)(=O)NC2(C(F)(F)F)NC(=O)N(c3ccc(Cl)cc3)C2=O)cc1 (configuration not stated) | inactive | –
c1ccc(C(c2ccccc2)N2CC3(CCNCC3)C2)cc1 | inactive | –
O=C(Cc1ccc(Cl)cc1)Nc1cccc(-c2nnc(-c3ccco3)o2)c1 | 0.0158 µM (active) | –
COc1ccc(NC(=O)c2ccc3c(=O)n(Cc4ccco4)c(=S)[nH]c3c2)c(OC)c1 | 4.47 µM (active) | –
CCCn1nnnc1-c1cc(Cl)cc(Cl)c1 | inactive | –
CC1(C)CO[C@H](CC(=O)O)CN1 | 5.01 µM (active) | –
CCN(CC(=O)O)CC(=O)O | – | 7.01% [at 11.4 µM] (inactive)
O[C@H](CNc1ccccn1)c1ccccc1 | – | -7.78% [at 11.4 µM] (inactive)
CN(C)CC/C=C1\c2ccccc2COc2ccccc21 | inactive | –
FC(F)(F)c1ccccc1-c1ccc2ncnc(NCc3cccnc3)c2c1 | 0.00794 µM (active) | –
CC1(C)Cc2c(sc3nc(-c4ccccc4)n(N)c(=O)c23)CO1 | 25.1 µM (active) | –
COc1ccc(-c2ccc(N)[n+](CCCC(=O)O)n2)cc1 | inactive | –
O=c1[nH]c2cc(Cl)ccc2c(O)c1-c1ccc(Oc2ccccc2)cc1 | inactive | –
O=C1c2c(O)cc(O)cc2O[C@@H](c2ccc(O)c(O)c2)[C@H]1O | inactive | –
N#Cc1cccc(-c2nc3cnc(N4CCNCC4)nc3n(C3CC3)c2=O)c1 | inactive | –
O=C1NC(=O)[C@@](Cc2ccccc2)(c2cccnc2)N1 | – | 27.6% [at 11.4 µM] (inactive)
Cc1nc2cnc(Nc3ccccc3)nc2n(Cc2cccs2)c1=O | inactive | –
